Target: Transcription elongation factor SPT6 (UniProt Q7KZ85)
Experiment: cross-link between two proteins; cross-linking mass spectrometry

Listed as a hit, yes:
Transcription elongation factor SPT5, O00267
DNA-directed RNA polymerase II subunit RPB7, P62487
Transcription elongation factor SPT4, P63272

Source: publication PMC12440807
